PfHsp90 set2 = growth inhibition of yeast expressing Plasmodium Hsp90; inhibition, % at 9.4 µM; actives 0.32% (n = 310,000); S. cerevisiae expressing PfHsp90, BacTiter-Glo ATP, 48 h; yeast lacking PDR1 and PDR3 efflux regulators;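 active = every replicate shows inhibition above about 80%, whatever the replicate mean, limit read from the data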
tim10-1 inh = inhibits growth of tim10-1 mutant yeast; S. cerevisiae tim10-1 ts strain growth, BacTiter-Glo, 24 h; inhibition, % at 20 µM; actives 2.2% (n = 330,000);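 active = inhibition of at least 40%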;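 note: mutant grown at 25 °C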
SKKanGAS inh = SKKanGAS growth inhibition | actives 1.3% (n = 300,000) | inhibition, % at 7.5 µM | S. pyogenes SKKanGAS, kanamycin growth, BacTiter-Glo, 6 h;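 active = mean replicate score, as percent of positive control median, at least 50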;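 note: strain carries kanamycin resistance gene driven by streptokinase promoter and grows in 40 µg/ml kanamycin; loss of luminescence reflects streptokinase promoter inhibition or plain growth inhibition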
TIM10 inh = TIM10 yeast growth inhibition. S. cerevisiae TIM10 strain growth, BacTiter-Glo luminescence, 24 h. inhibition, % at 10 µM. actives 1.4% (n = 330,000);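 active = inhibition of 40% or more at the single tested concentration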;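 note: wild-type TIM10 isogenic control strain grown at permissive 25 °C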
tim23-1 inh = growth inhibitors of tim23-1 mutant yeast; S. cerevisiae tim23-1 growth, BacTiter-Glo luminescence, 24 h; inhibition, % at 20 µM; actives 1.3% (n = 330,000); AID 463212;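 active = growth inhibition of the mutant yeast at or above 50%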;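 note: temperature-sensitive mutant grown at 25 °C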
NALP1 yeast inh = NALP1 inhibition; S. cerevisiae NALP1/ASC/caspase-1 growth, X-gal OD620, 72 h; actives 0.61% (n = 280,000); inhibition, % at 10 µM; in the data active = inhibition mostly above about 24%, no sharp cut-off; inactive = mostly below about 32%
tim10-1 conf = confirmation of tim10-1 mutant yeast growth inhibitors. shares compounds with tim10-1 inh. S. cerevisiae tim10-1 ts strain growth, BacTiter-Glo, 24 h. inhibition, % at 20 µM. actives 56% (n = 7,400). AID 463213;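 active = inhibition of yeast growth at or above a set limit in either of two repeat tests at 20 µM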;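 note: tim10-1 mutant grown at permissive 25 °C to find synthetic lethal compounds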
Of the large screens only hits and unclear results are named; the others gave an inactive call (follow-up assays come after a bar, where shown). Compounds with a hit are over-represented: about 4.8% of the library has one in this group of screens.

CCCCNC(=S)Nc1ccc([N+](=O)[O-])cc1	tim10-1 inh 50.0 | tim10-1 conf inactive
Cc1ccc(N2C(=O)[C@@H]3C(c4cccnc4)=NO[C@@H]3C2=O)c(C)c1	none
CCOC(=O)N1CCN(c2nc(N(c3ccccc3)c3ccccc3)nc(-n3ccnc3)n2)CC1	none (no result: PfHsp90 set2)
Nc1c(C(=O)OCC2CCCO2)c2nc3ccccc3nc2n1C1CCCC1 (stereo not drawn)	none
CCCCOC(=O)Nc1cccc(C(=O)OCC)c1	tim10-1 inh 46.0 | tim10-1 conf inactive
COc1cccc(OCC(O)CN2CCC(CN3C(=O)c4cccc5cccc(c45)C3=O)CC2)c1 (stereo not drawn)	none
C/C(=N\NC(=S)Nc1ccc(C)cc1)c1cccc(N)c1	tim10-1 inh 42 | tim10-1 conf inactive
Cc1cccc2c1N(CCCOc1ccc(C(C)(C)C)cc1)C(=O)C2=O	tim10-1 inh 40 | tim10-1 conf inactive
CCc1cc(C(=O)N2CCN(c3ncc(C(F)(F)F)cc3Cl)CC2)sc1C	tim10-1 inh 41.7, SKKanGAS inh inconclusive | tim10-1 conf 35.4
Oc1c(CN2CCN(c3ccccn3)CC2)cc(Cl)c2cccnc12	tim10-1 inh 52.3, SKKanGAS inh 108.1, NALP1 yeast inh 79.2 | tim10-1 conf inactive
COc1ccc(-c2cc(C(=O)N3CCCC3)no2)cc1	none
Cc1cc(C)n(CC(O)Cn2c3ccc(Br)cc3c3cc(Br)ccc32)c(=O)n1 (stereo not drawn)	tim10-1 inh 56.4 | tim10-1 conf 52.0
COc1ccc(C2NC(=S)NC(O)(C(F)(F)F)C2C(=O)c2cccs2)cc1 (stereo not drawn)	tim10-1 inh 42.6 (no result: PfHsp90 set2) | tim10-1 conf inactive
CC(=O)N1c2ccccc2Sc2ccccc21	none
Cc1ccc(C(=O)/C=C/c2ccc3c(c2)OCO3)o1	none
COc1ccc(NC(=O)CC2C(=O)N(C)C(=S)N2CCc2ccc(F)cc2)cc1 (stereo not drawn)	none (no result: PfHsp90 set2)
COc1ccc(-c2cn3cc(Br)cnc3n2)cc1	none (no result: PfHsp90 set2)
COc1ccc(NC(=O)CSCC(=O)Nc2ccc(S(=O)(=O)N3CCOCC3)cc2)cc1	none (no result: SKKanGAS inh, NALP1 yeast inh)
CC1CCCCN1C(=O)c1cccc(NC2=C(Cl)C(=O)N(Cc3ccccc3)C2=O)c1 (stereo not drawn)	tim10-1 inh 51 (no result: PfHsp90 set2, SKKanGAS inh, NALP1 yeast inh) | tim10-1 conf 35
Cc1nn(-c2ccc(F)cc2)c(Cl)c1/C=N/NC(=O)c1ccc(O)cc1	none
CS(=O)(=O)N1CCN(C(=O)NC23CC4CC(CC(C4)C2)C3)CC1	none
CC1CC(C)CN(C(=O)c2ccc3ncsc3c2)C1 (stereo not drawn)	none (no result: SKKanGAS inh, NALP1 yeast inh)
CCc1ccc(OCC(=O)Nc2ccc(S(=O)(=O)N3CCOCC3)cc2)cc1	none (no result: PfHsp90 set2, NALP1 yeast inh) | tim10-1 conf 33
OCC[C@@H]1C[C@@H](O)[C@H](O)[C@]2(CCCO2)O1	none (no result: PfHsp90 set2, NALP1 yeast inh)
Cc1ccc(Cl)c(OCC(=O)NC2CCN(Cc3ccccc3)CC2)c1	tim10-1 inh 68 (no result: PfHsp90 set2, NALP1 yeast inh) | tim10-1 conf inactive
Cc1ccc(-c2cc(C(F)F)nc(S(C)(=O)=O)n2)cc1	none
Cc1sc(N2CCN(S(=O)(=O)c3ccc4c(c3)NC(=O)CO4)CC2)nc1-c1ccccc1	tim10-1 inh 47 | tim10-1 conf inactive
Cc1ccc(C)c(SCC(=O)OCC(=O)Nc2ncc(C(F)(F)F)cc2Cl)c1	none
O=C(O)CCS(=O)(=O)c1cc(Br)cc2c1N(C(=O)C1CC1)CC2	none
CN(C)CCCN(C(=O)c1ccc(S(=O)(=O)N2CCc3ccccc32)cc1)c1nc2ccc(F)cc2s1	none | tim10-1 conf inactive
O=C(O)CCC(=O)c1ccc2ccc3cccc4ccc1c2c34	none (no result: PfHsp90 set2)
CSc1nnc(Cc2cc(=O)[nH]c(=O)[nH]2)n1-c1cc(C)ccc1C	none
CCC(Oc1ccccc1)C(=O)Nc1ncc([N+](=O)[O-])s1 (stereo not drawn)	tim10-1 inh 42 | tim10-1 conf 55
CCC(CC)N1CCN(CCc2ccccc2)C(CCO)C1 (stereo not drawn)	none
CCOC(=O)C1=C(N)Oc2cc(O)ccc2C1c1cccc([N+](=O)[O-])c1 (stereo not drawn)	tim10-1 inh 45.9 | tim10-1 conf inactive
O=C(CCCCCN1C(=O)[C@@H]2Cc3ccccc3CN2C1=O)Nc1cccc(F)c1	tim10-1 inh 45 | tim10-1 conf inactive
O=c1[nH]n(-c2ccc(Cl)cc2)c2ncccc12	none
Cc1cc(C)cc(-n2ncc3c2CCCC3NC(=O)c2csnn2)c1 (stereo not drawn)	tim10-1 inh 41.5 | tim10-1 conf inactive
O=C(Nc1ncc2c(n1)-c1ccccc1CC2)c1ccccc1	tim10-1 inh 47 | tim10-1 conf inactive
Cc1ccccc1N1CCN(C(=O)C2CCC(=O)N(C3CCCC3)C2)CC1 (stereo not drawn)	none
O=C(Nc1ccc(Cl)c(S(=O)(=O)N2CCCCC2)c1)c1ccco1	none (no result: SKKanGAS inh, NALP1 yeast inh)
C/C(=N\NC(=O)c1cc2c(s1)CCC(C)C2)c1ccncc1 (stereo not drawn)	tim10-1 inh 53.8 | tim10-1 conf 32.2
Cc1ccc(NC(=O)c2ccc3c(c2)[nH]c(=O)n3C(C)C)cc1	none
NS(=O)(=O)c1ccc(CCNC(=O)CSc2nc3ccsc3c(=O)n2CCCCC(=O)O)cc1	none
Cc1ccc(N=c2c([N+](=O)[O-])nn(-c3ccccc3)n2O)c(C)c1	tim10-1 inh 46.8 | tim10-1 conf 41.5
CS(=O)(=O)c1ccc2nc(NC(=O)C3=NN(c4ccccc4)C(=O)CC3)sc2c1	none (no result: NALP1 yeast inh)
CCOC(=O)C1(CCc2ccccc2)CCN(C(=O)CCc2cnn(C)c2)CC1	tim10-1 inh 42 | tim10-1 conf 30
O=C(Nc1ccccc1)N1CCCCC1c1cccnc1 (stereo not drawn)	none
Cc1cccc(CN2C(=O)/C(=C\c3ccc(C(=O)NCCN4CCOCC4)cc3)Sc3ccccc32)c1	tim10-1 inh 42.0 | tim10-1 conf inactive
CCCCCC(=O)c1c(C)[nH]c(C(=O)OCC)c1C	none
O=C(CSc1n[nH]c(=O)n1C1CC1)c1ccc2c(c1)OCCO2	none (no result: PfHsp90 set2)
O=C(O)c1ccc(C=C(c2nc3ccccc3s2)c2nc3ccccc3s2)cc1	tim10-1 inh 59.2 | tim10-1 conf 45.1
CCCc1ccc(-c2cc(NC(=O)CSc3nnc(N)s3)n(-c3ccccc3)n2)cc1	tim10-1 inh 43 | tim10-1 conf inactive
CC(C)N(C(=O)c1nn(C)c2c1CSc1ccccc1-2)C1CCCCC1	tim10-1 inh 49.6 | tim10-1 conf inactive
COc1ccc(NC(=O)CSc2nnc(C(C)C)n2N)cc1	none (no result: NALP1 yeast inh)
Cc1ccccc1C1C(C#N)=C2NC(=O)c3c(sc4c3CCCCC4)N2C2=C1C(=O)CC(C)(C)C2 (stereo not drawn)	tim10-1 inh 45.9 (no result: PfHsp90 set2) | tim10-1 conf 31.8
Cc1ccc(C(=O)C(O)C(c2ccc(C)cc2)N2CCCCC2)cc1 (stereo not drawn)	none
CC(C)C1NC2(C(=O)c3ccccc3C2=O)C2C(=O)N(c3ccc(F)cc3)C(=O)C12 (stereo not drawn)	tim10-1 inh 40 | tim10-1 conf 30
O=C(C#Cc1ccccc1)Nc1ccc(F)cc1	none
Cc1cc(C(=O)N/N=C/c2ccncc2)c(C)o1	none
